Laboratory results: PubChem BioAssay (EPA / NIEHS)
Inconclusive results are not listed. Activity calls are given as the source filed them. Rule for the calls: active = hit-call score of the fitted dose curve at least 0.9, where 1 is the maximum; inconclusive = response in the unintended direction; inactive = score below 0.9.

How the values were obtained:
[1] = ATG_XTT_Cytotoxicity: Cytotoxicity Assessment in the Attagene TRANS-FACTORIAL HepG2 Assay (AID 2283584)
How it was run: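 HepG2 cells transiently transfected with GAL4-UAS multiple reporter units, dosed 24 h; cytotoxicity read by XTT as loss of signal versus DMSO baseline.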

[2] = biological target: Cellular tumor antigen p53 (Homo sapiens) (UniProt P04637); assay: TOX21_p53_BLA_p2_ratio: Tox21 HCT-116 p53 Agonism Beta-lactamase Assay, Ratio, Phase 2 (AID 2283592)
How it was run: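 First, HCT116 reporter cells settle for 5 h at 37C. Next, DMSO compound solutions are pinned in (217-fold dilution) and left 16 h. Finally, CCF4-AM substrate is loaded 2 h at room temperature and the 460/530 nm ratio read.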

[3] = biological target: Cellular tumor antigen p53 (Homo sapiens) (UniProt P04637); assay: TOX21_p53_BLA_p3_ratio: Tox21 HCT-116 p53 Agonism Beta-lactamase Assay, Ratio, Phase 3 (AID 2283596)
How it was run: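 Cells were seeded at 4000/well, rested 5 h at 37C, then dosed with DMSO compound solutions (217-fold dilution) for 16 h. CCF4-AM substrate was loaded for 2 h at room temperature, and the 460/530 nm emission ratio was fitted for gain of signal versus DMSO.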

[4] = biological target: Cellular tumor antigen p53 (Homo sapiens) (UniProt P04637); assay: TOX21_p53_BLA_p5_ratio: Tox21 HCT-116 p53 Agonism Beta-lactamase Assay, Ratio, Phase 5 (AID 2283599)
How it was run: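 Beta-lactamase reporter ratio (blue 460 nm over green 530 nm, 405 nm excitation) after 2 h CCF4-AM loading, in HCT-116 cells exposed 16 h at 37 C to compounds pinned at 217-fold dilution. Increases relative to DMSO baseline scored.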

[5] = TOX21_p53_BLA_p5_viability: Viability Assessment in the Tox21 HCT-116 p53 Agonism Beta-lactamase Assay, Phase 5 (AID 2283600)
How it was run: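 Decreased CellTiter-Glo luminescence denotes lost viability. Exposure: 16 h at 37C, 5% CO2, with compounds from DMSO stocks diluted 217-fold in wells of 4000 cells.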

[6] = biological target: Cellular tumor antigen p53 (Homo sapiens) (UniProt P04637); assay: TOX21_p53_BLA_p4_ratio: Tox21 HCT-116 p53 Agonism Beta-lactamase Assay, Ratio, Phase 4 (AID 2283601)
How it was run: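 Signal is the blue/green (460nm/530nm) ratio of cleaved versus uncleaved CCF4-AM substrate, read after 2 h substrate loading. Cells were HCT116 carrying the p53-responsive beta-lactamase reporter, dosed 16 h at 37C, 5% CO2; CellTiter-Glo measured in parallel.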

[7] = ACEA_AR_agonist_AUC_viability: ACEA Biosciences xCELLigence Real-Time Cell Analysis on Androgen Receptor Agonism for Viability (AID 2283775);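 for AC50: viability read 80 hours after compound addition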
How it was run: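 Viability endpoint from xCELLigence impedance in 22Rv1 prostate cells at 80 h. Eight-point series, 100 uM maximum final.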

[8] = TOX21_p53_BLA_p4_viability: Viability Assessment in the Tox21 HCT-116 p53 Agonism Beta-lactamase Assay, Phase 4 (AID 2283597);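 note: hits lower the luminescence signal meaning cytotoxicity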
How it was run: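 4000 HCT116 cells per well; 5 h attachment; compounds from DMSO, 217-fold dilution; 16 h at 37C. Then CCF4-AM, 2 h RT, followed by CellTiter-Glo, 30 min RT, luminescence. Decrease = cytotoxicity.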

[9] = STM_H9_OrnCyssISnorm_ratio: Stemina devTOX quickPredict H9 human embryonic stem cell (hESC)-based Assay for Ornithine (ORN):Cystine (CYSS) Ratio (AID 2283714)
How it was run: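 Ratio of internal-standard-normalized ornithine to cystine, measured by UPLC-HRMS in spent media from the last 24 h. H9 cells kept pluripotent, dosed 72 h with daily media and compound renewal; DMSO 0.1% serves as baseline.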

[10] = TOX21_p53_BLA_p3_viability: Viability Assessment in the Tox21 HCT-116 p53 Agonism Beta-lactamase Assay, Phase 3 (AID 2283593);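 note: cells exposed to compound for 16 h before reading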
How it was run: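 Cellular ATP was quantified by CellTiter-Glo luminescence, read after 30 min at room temperature. Beforehand, HCT116 cells (4000/well) received compound 5 h post-seeding, 217-fold diluted from DMSO, then incubated 16 h at 37C.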

[11] = tested on: Thyroperoxidase (TPO), gene 54314; assay: CCTE_Simmons_AUR_rTPO: CCTE's Amplex UltraRed Assay for Thyroperoxidase (TPO) Inhibition, Simmons Lab (AID 2283662);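 note: potency for loss of signal meaning inhibition of peroxidase activity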
How it was run: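 Rat thyroid microsomes (5 ug protein) were incubated with test compound (8 concentrations, 5 nM–87.5 uM final, 0.5% DMSO), 25 uM Amplex UltraRed and 300 uM H2O2 in 200 mM phosphate buffer for 30 min at 37C in the dark; fluorescence read at 544/590 nm.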

[12] = CCTE_Simmons_CellTiterGLO_HEK293T: Viability Assessment in CCTE's Assays for Thyroperoxidase (TPO) Inhibition, Simmons Lab (AID 2283665);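 for AC50: cells exposed to compound for 24 h before readout; actives reduce ATP signal below DMSO vehicle meaning cytotoxicity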
How it was run: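 ATP depletion measured in HEK293T cells after 24 h dosing (8 concentrations, 5 nM–87.5 uM final; DMSO 0.5%) using CellTiter-Glo luminescence; curves fit for loss of signal against DMSO baseline.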

[13] = biological target: Luciferin 4-monooxygenase (Photinus pyralis) (UniProt P08659); assay: CCTE_Simmons_QuantiLum_inhib_2: CCTE's Firefly Luciferase Inhibition Assay, Simmons Lab (AID 2283767);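 for AC50: potency for inhibitors that lower luciferase luminescence relative to DMSO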
How it was run: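 Eight-point titrations of each chemical, 5 nM–87.5 uM final in 0.5% DMSO, were run in three biological replicates against recombinant luciferase for 30 min at 37C. Bioluminescence signal loss, read on reagent injection, gave the inhibition endpoint.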

Chain of Cellular tumor antigen p53 (Homo sapiens) (P04637 whole entry, looked up): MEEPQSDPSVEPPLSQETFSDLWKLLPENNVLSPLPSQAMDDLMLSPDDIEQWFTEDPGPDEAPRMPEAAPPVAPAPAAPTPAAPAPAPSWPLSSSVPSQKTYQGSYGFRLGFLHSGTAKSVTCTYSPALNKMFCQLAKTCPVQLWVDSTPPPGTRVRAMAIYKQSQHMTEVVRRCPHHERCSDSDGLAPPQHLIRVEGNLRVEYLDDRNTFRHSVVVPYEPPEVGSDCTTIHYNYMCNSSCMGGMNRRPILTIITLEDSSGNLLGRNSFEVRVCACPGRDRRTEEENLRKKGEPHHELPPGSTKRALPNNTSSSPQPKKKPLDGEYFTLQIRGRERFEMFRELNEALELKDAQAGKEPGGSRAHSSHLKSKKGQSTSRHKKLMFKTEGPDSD
Chain of Luciferin 4-monooxygenase (Photinus pyralis) (P08659 whole entry, looked up): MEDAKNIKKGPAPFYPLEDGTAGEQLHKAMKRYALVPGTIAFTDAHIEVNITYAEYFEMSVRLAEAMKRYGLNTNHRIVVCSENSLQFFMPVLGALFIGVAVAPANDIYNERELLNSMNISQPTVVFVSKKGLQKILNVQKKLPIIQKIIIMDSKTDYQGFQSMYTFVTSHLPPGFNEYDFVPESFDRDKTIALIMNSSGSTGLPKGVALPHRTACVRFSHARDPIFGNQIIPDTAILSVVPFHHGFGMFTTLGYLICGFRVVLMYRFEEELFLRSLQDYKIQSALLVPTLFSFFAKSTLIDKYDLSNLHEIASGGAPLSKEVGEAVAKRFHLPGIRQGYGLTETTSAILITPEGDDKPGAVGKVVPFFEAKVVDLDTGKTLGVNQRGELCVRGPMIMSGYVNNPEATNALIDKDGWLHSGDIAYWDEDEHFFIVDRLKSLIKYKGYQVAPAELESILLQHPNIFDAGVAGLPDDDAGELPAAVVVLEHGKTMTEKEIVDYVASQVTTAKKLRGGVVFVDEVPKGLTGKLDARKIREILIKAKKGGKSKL

In the case of CCN(CCO)c1cccc(C)c1, the outcome [1] is reported as “inactive”, the outcome [2] is reported as “inactive” and the outcome [3] is reported as “inactive”. The outcome [4] was “inactive”.
In the case of Cc1ccc(C(C)(C)C)cc1, the outcome [1] is reported as “inactive”, the outcome [2] is reported as “inactive” and the outcome [3] is reported as “inactive”. For the same molecule, the outcome [4] was “inactive”, the outcome [5] was “inactive” and the outcome [6] was “inactive”. The outcome [7] was “inactive”.
In the case of CCCCCCOC(=O)C(C)CC (stereo unspecified), the outcome [1] is reported as “inactive”, the outcome [2] is reported as “inactive” and the outcome [8] is reported as “inactive”. For the same molecule, the outcome [6] was “inactive”.
With CCCCCCCCCCOC(C)=O the outcome [1] was “inactive”, the outcome [2] was “inactive” and the outcome [3] was “inactive”. For the same molecule, the outcome [5] was “inactive”.
In the case of c1c[nH]cn1, the outcome [1] is reported as “inactive”, the outcome [2] is reported as “inactive” and the outcome [3] is reported as “inactive”. The outcome [7] was “inactive”.
In the case of O=C1CCCCCCCCCCC(=O)OCCO1, the outcome [1] is reported as “inactive”, the outcome [2] is reported as “inactive” and the outcome [3] is reported as “inactive”. For the same molecule, the outcome [4] was “inactive”, the outcome [5] was “inactive” and the outcome [9] was “inactive”.
In the case of CCN(CCC#N)c1ccc(N=Nc2c(Cl)cc([N+](=O)[O-])cc2Cl)cc1, the outcome [1] is reported as “inactive”, the outcome [10] is reported as “inactive” and the outcome [3] is reported as “inactive”. The outcome [8] was “inactive”, the outcome [4] was “inactive” and the outcome [5] was “inactive”. For the same molecule, the outcome [6] was “inactive”, the AC50 [11] was 37.9 µM (active) and the AC50 [12] was 41.8 µM (active). For the same molecule, the AC50 [13] was 53.8 µM (active) and the AC50 [7] was 3.43 µM (active).
In the case of CNC(=S)NN, the outcome [1] is reported as “inactive”, the outcome [2] is reported as “inactive” and the outcome [3] is reported as “inactive”. For the same molecule, the outcome [5] was “inactive”, the outcome [6] was “inactive” and the AC50 [11] was 22.5 µM (active). For the same molecule, the outcome [12] was “inactive”, the outcome [13] was “inactive” and the outcome [7] was “inactive”.
In the case of COc1c2ccoc2cc2oc(=O)ccc12, the outcome [1] is reported as “inactive”, the outcome [10] is reported as “inactive” and the outcome [3] is reported as “inactive”. For the same molecule, the outcome [8] was “inactive”, the outcome [4] was “inactive” and the outcome [5] was “inactive”. For the same molecule, the outcome [6] was “inactive”.
For Cc1cnc(NC(=O)C2=C(O)c3ccccc3S(=O)(=O)N2C)s1, the outcome [1] was “inactive”, the outcome [2] was “inactive” and the outcome [3] was “inactive”. The outcome [4] was “inactive” and the outcome [6] was “inactive”.
For O=C(O)c1cc(Cl)cc([N+](=O)[O-])c1Cl, the outcome [1] was “inactive”, the outcome [8] was “inactive” and the outcome [5] was “inactive”. The outcome [6] was “inactive”.
For Cc1cc(C)c(C(=O)O)c(C)c1, the outcome [1] was “inactive”, the outcome [2] was “inactive” and the outcome [3] was “inactive”. The outcome [4] was “inactive”, the outcome [6] was “inactive” and the outcome [7] was “inactive”.
For CC(=O)C=CC1C(C)=CCC(C)C1(C)C (stereo unspecified), the outcome [1] was “inactive”, the outcome [4] was “inactive” and the outcome [5] was “inactive”. The outcome [6] was “inactive”.
For O=S(=O)(O)c1ccc2cc(O)c(S(=O)(=O)O)cc2c1, the outcome [1] was “inactive”, the outcome [10] was “inactive” and the outcome [8] was “inactive”. The outcome [4] was “inactive” and the outcome [5] was “inactive”.
For OCCNCc1ccccc1, the outcome [1] was “inactive”, the outcome [10] was “inactive” and the outcome [3] was “inactive”. The outcome [8] was “inactive”, the outcome [4] was “inactive” and the outcome [5] was “inactive”.
